Reference: the supplement of paper PMC9492666
Where a name gives a salt, the structure may show the parent alone.

The molecules below were run on HCC1937 (assay: relative cell viability, compound alone, vs DMSO (fraction of DMSO control); higher = less growth inhibition). Conditions: 72 h.
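Also: viability read out with the CCK-8 kit in 96-well plates, screening a set of 303 compounds acting on lipid metabolism targets.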

| SMILES | relative cell viability |
| --- | --- |
| CCCCCCCCCCOc1ccc(C(=O)Nc2cc(C(=O)NCCCC)ccc2SC)cc1 | 1.02 |
| CC[C@H](C)C(=O)O[C@H]1C[C@@H](C)C=C2C=C[C@H](C)[C@H](CC[C@@H]3C[C@@H](O)CC(=O)O3)[C@H]21 [Lovastatin] | 1.13 |
| Cc1ccc(/C=C2\SC(=S)N(CCCCCC(=O)Nc3ccc(C(=O)O)c(O)c3)C2=O)cc1 | 1.07 |
| Cc1cc(C)c(S(=O)(=O)Nc2cccc(C(F)(F)F)c2)c(C)c1 | 1.12 |
| CCC(C)(Oc1ccc(C2(c3ccc(OC(C)(CC)C(=O)O)cc3)CCCCC2)cc1)C(=O)O (centres undefined) [Clinofibrate] | 0.901 |
| C[C@H](CCOc1cccc(CC(=O)O)c1)N(Cc1cccc(C(F)(F)F)c1Cl)CC(c1ccccc1)c1ccccc1 | 0.632 |
| CSc1ccc(C(=O)/C=C/c2cc(C)c(OC(C)(C)C(=O)O)c(C)c2)cc1 [Elafibranor] | 1.57 |
| CN(C)CCOC(=O)COc1ccc(Cl)cc1 [Meclofenoxate hydrochloride] | 0.782 |
| Cc1c(C(=O)NN2CCOCC2)nn(-c2ccc(Cl)cc2Cl)c1-c1ccc(I)cc1 | 0.645 |
| O=C(c1c2ccccc2cc2ccccc12)N1CCC(N2CCC[C@@H](C(=O)N3CCOCC3)C2)CC1 | 0.763 |
| COc1cc(N2CCN(C)CC2)ccc1Nc1ncc2c(n1)N(C)c1ccccc1C(=O)N2 | 0.666 |
| Cc1ccc(C)c(OCCCC(C)(C)C(=O)O)c1 [Gemfibrozil] | 0.736 |
| c1cc(-c2cnn3cc(-c4ccc(OCCN5CCCCC5)cc4)cnc23)ccn1 [Dorsomorphin dihydrochloride] | 0.138 |
| CC(C)(C)c1ccc(-c2nc3ccccc3[nH]2)cc1 | 0.728 |
| O=C(OC(C(F)(F)F)C(F)(F)F)N1CCN(Cc2ccc(C(F)(F)F)cc2N2CCCC2)CC1 | 0.999 |
| CC(C)c1nc(N(C)S(C)(=O)=O)nc(-c2ccc(F)cc2)c1/C=C/[C@@H](O)C[C@@H](O)CC(=O)O [Rosuvastatin] | 0.633 |
| COc1ccc(C(=O)/C=C/c2ccccc2)cc1 [4'-Methoxychalcone] | 0.73 |
| CC(C)(Oc1ccc(Cl)cc1)C(=O)O [Clofibric acid] | 1.24 |
| O=C(O)C(O)Cc1ccc(O)c(O)c1 (centres undefined) [Sodium Danshensu] | 0.718 |
| O=C(Nc1ccc(C(O)(C(F)(F)F)C(F)(F)F)cc1)c1ccc(C(F)(F)F)cc1 | 0.54 |

| SMILES | relative cell viability |
| --- | --- |
| CC(C)(Oc1ccc(C(=O)c2ccc(Cl)cc2)cc1)C(=O)O [Fenofibric acid] | 0.686 |
| O=C1c2cc(CO)cc(O)c2C(=O)c2c(O[C@@H]3O[C@H](CO)[C@@H](O)[C@H](O)[C@H]3O)cccc21 [Aloe-emodin-8-O-beta-D-glucopyranoside] | 0.544 |
| C[C@H](CCCC(C)(C)O)[C@H]1CC[C@H]2[C@@H]3CC=C4C[C@@H](O)CC[C@]4(C)[C@H]3CC[C@]12C [25-Hydroxycholesterol] | 0.982 |
| CC(C)(Oc1ccc(CCNC(=O)c2ccc(Cl)cc2)cc1)C(=O)O [Bezafibrate] | 0.628 |
| CCCCCCCCCCCC1=C(O)C(=O)C=C(O)C1=O [Embelin] | 1.08 |
| O=C(Nc1ccccc1)N1CCN(c2nc(-c3ccccc3)ns2)CC1 | 0.807 |
| CCc1ccc(N(CC(C)C)S(=O)(=O)c2ccc(OCC3CCOCC3)c(CO)c2)cc1 | 0.954 |
| O=C(NN1CCCCC1)c1nn(-c2ccc(Cl)cc2Cl)c(-c2ccc(C#Cc3ccc(C(F)(F)F)cc3)s2)c1CNS(=O)(=O)N1CCCC1 | 1.01 |
| Nc1ncnc2c1ncn2[C@@H]1O[C@H](COP(=O)(O)O)[C@@H](O)[C@H]1O [Adenosine 5'-monophosphate] | 0.663 |
| COc1ccc2c(c1)c(CC(=O)O)c(C)n2C(=O)c1ccc(Cl)cc1 [Indometacin] | 1.28 |
| Cc1ccc(Oc2nc3cc(-c4ccc(-c5ccccc5)cc4)c(Cl)cc3[nH]2)cc1C(=O)O | 0.95 |
| COc1cccc(CNc2ccc(S(=O)(=O)Nc3nc4ccccc4s3)cc2)c1O | 1.01 |
| C[N+](C)(C)CC(O)CC(=O)[O-] (stereo not drawn) [L(-)-Carnitine] | 0.738 |
| Nc1ncnc2c1ncn2C1OC(COP(=O)(O)O)C(O)C1O (centres undefined) [Adenosine 5'-monophosphate monohydrate] | 1.09 |
| O=C(O)c1cc(F)c2nc(N3[C@@H]4CC[C@H]3C[C@@H](OCc3c(-c5ccccc5OC(F)(F)F)noc3C3CC3)C4)sc2c1 [Tropifexor] | 1.05 |
| Cc1cc(C)c(S(=O)(=O)N(CCc2cccc(Br)c2)Cc2ccc(-c3cccc(S(C)(=O)=O)c3)cc2)c(C)c1 | 0.708 |
| O=C(O)c1ccnc(N2CC(O)(c3ccc(OCc4c(-c5c(Cl)cccc5Cl)noc4C4CC4)cc3Cl)C2)c1 [Cilofexor] | 0.661 |
| CCCCCCCCCCCCC/C=C/[C@@H](O)[C@@H](N)CO | 0.331 |
| NC(N)=N/N=C/c1cccc(Cl)c1Cl [Raphin1 acetate] | 1.01 |
